# About 79,000 compounds went through this panel and 15% of them were active in at least one assay; those are over-represented in the sample as a whole. A number with no mark means an inactive call. Activity calls are given as the source filed them. No stated cut-off is given here; in the data, active means growth inhibition above about 70%; inactive means the rest.
# Experiment: NCI Yeast Anticancer Drug Screen. Data for the sgs1 mgt1 strain (AID 161);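 further: 0% = growth of cultures given vehicle only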
# Details: S. cerevisiae sgs1 mgt1 strain, at 50.0 µM, stronger effect = higher value
# Summary of the method: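 Growth of a repair-deficient yeast mutant was monitored after compound treatment and expressed as inhibition relative to vehicle-treated cultures.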
row,SMILES,growth inhibition
1,COC(=O)c1nc(=S)[nH]c(C(=O)OC)c1C(=O)c1ccccc1O,14.1%
2,O=CNNC(=O)Nc1cccc2ccccc12,-20%
3,CCOC(=O)c1ccc(CSc2ccc(OC)cc2)cc1,86.4% (active)
4,COc1ccccc1/C=C1/Sc2scc(CC(=O)Nc3ccccc3)[n+]2C1=O,23.6%
5,CC(C)Cn1cnc2c(Sc3c([N+](=O)[O-])ncn3C)nc(N)nc21,-13.2%
6,N=C1C(O)C2(I)c3ccccc3N3C(=N)C(O)C4c5ccccc5N1C4C32 (stereo not given),-38.5%
7,CCCCCCCCCCCCCCCC[N+](C)(C)Cc1ccccc1,99.3% (active)
8,N#CC1(CCCI)CCCC1,7.95%
9,CCOC(=O)C1C(=O)CC(O)(c2ccccc2)C(C(=O)OCC)C1c1ccc(OC)cc1 (stereo not given),-6.65%
10,CCCCCCCCCCCCC(F)C(=O)OCC1OC(n2cc(C)c(=O)[nH]c2=O)CC1N=[N+]=[N-] (stereo not given),36.4%
11,C(=C/c1ccccc1)/C=N/N1CCN(/N=C/C=C/c2ccccc2)CC1,14.8%
12,COc1cccc2c1oc(=O)c1ccccc12,-19.6%
13,COC(=O)c1nnn(-c2cc(Cl)ccc2Cl)c1C(=O)c1ccc(OC)cc1,-12.7%
14,Cc1ccc(C(C)C)nc1,19.1%
15,CCOc1ccccc1N1C(=O)C(=O)C(c2nc3ccccc3o2)C(=O)C1=O,-8.4%
16,CCCCCCC1(C=O)C(=O)NC(=O)N1C (stereo not given),6.45%
17,Cn1c(=O)c2c(nc(Cl)n2Cc2ccc([N+](=O)[O-])cc2)n(C)c1=O,-2.55%
18,S=c1sc2ccccc2n1CN1CCCC1,29.9%
19,NN(CC(=O)O)CC(=O)O,2%
20,O=C1NC2CCC(NC(=O)N1c1ccccc1)C1=C2C1,-5.7%

row,SMILES,growth inhibition
1,COc1ccc2c(c1)CCCN2c1ccc(N=C(N)N)cc1,-1.75%
2,O=C(O)Cc1cc2cccc([N+](=O)[O-])c2[nH]1,8.75%
3,CCOC(=O)C1SC(=S)N(c2ccccc2)C1N (stereo not given),39.8%
4,COc1cc(Cc2c(OC)c(OC)cc(C)c2C(=O)O)cc(OC)c1,-1.75%
5,C/C(=C\c1ccccc1)C(=O)c1ccccc1,1.3%
6,Cc1cc2nc3c(C(O)C(O)C(O)CO)nn(-c4ccccc4)c3nc2cc1C (stereo not given),-9.25%
7,CCOc1ccccc1OCC,-25.9%
8,Cc1ccc(NC(=O)/C=C2\CONC(c3ccccc3)=N2)cc1,-8.3%
9,CC(=O)OC1CCC2(C)C(C1)CC(OC(C)=O)C1C2CC(OC(C)=O)C2(C)C(C(C)CC=C(c3ccccc3)c3ccccc3)CCC12 (stereo not given),-4.1%
10,O=C1c2ccccc2C(O)(C#Cc2ccccc2)c2c1c(-c1ccccc1)c1ccccc1c2-c1ccccc1 (stereo not given),15.7%
11,C[n+]1ccc(NN)cc1,20.3%
12,O=C1OC(c2ccccc2)=CC1(Cc1ccccc1)Cc1ccccc1,4.35%
13,CCSC(SCC)C(SCC)C(OC(=O)c1ccccc1)C(OC(=O)c1ccccc1)C(COC(=O)c1ccccc1)OC(=O)c1ccccc1 (stereo not given),-14.4%
14,CCOC(=O)N1CCC2C(=C(C)C(C)C3=C2C(=O)c2ccccc2C3=O)C1 (stereo not given),-8.9%
15,CCC(C)C(C)(O)CC (stereo not given),-21.8%
16,Cc1cc(O)c(C)c(C)c1C,4.5%
17,O=C1C(=O)N(CN2CCCCC2)c2ccccc21,26.4%
18,CN1CCCC(NC(c2ccccc2)c2ccccc2)C1 (stereo not given),23.9%
19,Cc1cccc(C)c1NC(=S)NC(=O)c1cccc(Cl)c1,-2.9%
20,C/C(=C\CC1C(=O)N(c2ccccc2)N(c2ccccc2)C1=O)CO,-29.9%

# Reference: PubChem BioAssay (NCI)
